Data from PubChem BioAssay AID1347426 (Functional Genomics Laboratory (NCATS/FGL), 2020).
The campaign covered roughly 31,000 sequences. About 1,400 (4.5%) were called active.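 Rule for the calls: active = median seed-adjusted z-score above 1 or below -1; inactive = the rest.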 This excerpt belongs to a sample that is enriched for actives.

Test: Novel Modifiers of Survival Motor Neuron (SMN) Protein: Gene Identification via Genome-wide siRNA Screen;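 note: luminescence tracks full-length SMN protein made from the SMN2 reporter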
Conditions: HEK293T SMN2-luciferase reporter, siRNA knockdown, 72 h; actives lie on both sides
Summary of the method: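 Genome-wide siRNA screen (10418 genes, 3 siRNAs each, 1 pmol per well) by reverse transfection in HEK293T cells stably carrying an SMN2-luciferase reporter; luminescence after 72 hours, normalized to negative-control siRNA, log10-transformed, MAD-scored.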

Row | Sequence | median seed-adjusted z-score
1 | GCACCGUCAAGGAAGAUAATT against ADAMTSL1 | -0.107 (inactive)
2 | GGAUCGAGGAAAUAACAAUTT against DDX42 | -2.13 (active)
3 | GCCCAAACUGAGUACAACUTT against PLA2G10 | 1.07 (active)
4 | CAGCGAUUUUAAAUCGUAUTT against HSD17B13 | -0.329 (inactive)
5 | GCUGUGCGUUCUUCACAAATT against RAB17 | 0.473 (inactive)
6 | GCCUUAAGGUAUUCGUGUATT against EXTL1 | 0 (inactive)
7 | CCAUCCUGGAAAUACCCUATT against SERPINA12 | -0.382 (inactive)
8 | GAAUUACUCUGCCUCUAAATT against TAF7 | -0.593 (inactive)
9 | AAGUCGGAAUAGAAUGGAATT against COX7B | -1.16 (active)
10 | AGACCGACCUGGGCAUGAATT against SARM1 | 0.343 (inactive)
11 | GUCCAAAUACAGUCUCUUATT against MAP3K14 | -0.0609 (inactive)
12 | AGAAUCGUGUGGAAAAAGATT against PARK7 | -0.357 (inactive)
13 | CACUCGAAAUUUUGAAGCATT against CHD4 | 0.625 (inactive)
14 | GGAUGUGAACGGGCACAUUTT against CDC42BPG | 0.153 (inactive)
15 | GAAGCAGAGGACAACAUGATT against SNRPD3 | -2.69 (active)
16 | CUAUCCAACUCAAACGAUUTT against USP9Y | 0.012 (inactive)
17 | CCCUACAUAGGAAACCUGUTT against PKD1L2 | -1.17 (active)
18 | GCAGCAACAUUAUUGUCUUTT against CLDN17 | 0 (inactive)
19 | GCAGAACAACGAGCACAGATT against CTSW | -0.342 (inactive)
20 | GGAGAUUCAGAUCCUCAAATT against JAK3 | -0.0926 (inactive)
21 | AGCCCGUGAUGUACACGUATT against COL8A1 | -0.848 (inactive)
22 | GGAUCUGUAUCAAGCCGUUTT against APC | 0.154 (inactive)

Row | Sequence | median seed-adjusted z-score
23 | GUCUGUCGCUACUACAAUATT against SLCO2B1 | 0.289 (inactive)
24 | GGAUGACAUUAGCAGGUAUTT against ERCC6 | 0.0421 (inactive)
25 | GGCUGUCCUUAGUACCAGATT against CFTR | -1.23 (active)
26 | GGAACAACGGUGGAGAUUUTT against ITGB5 | -0.00882 (inactive)
27 | GGCUCUUCAAGGCUAUGAATT against ANXA6 | -1.01 (active)
28 | CGACAAUAUUCCUUGAUGATT against CTGLF1 | 0.0231 (inactive)
29 | AACUGGGAAUUGAGAGGUATT against SOX12 | 0.478 (inactive)
30 | GAAGCUUGAGGAACACGAATT against GOLGB1 | 0.0851 (inactive)
31 | AUACAGAUGAUAAACCAUUTT against ZBTB34 | 0.0298 (inactive)
32 | CGGUGAAGGUGCUAAAGGATT against RAD23A | -1.13 (active)
33 | GAGGUAAUCUGGGUGCACATT against PARK7 | -0.357 (inactive)
34 | GGAUUCUCAGUUACACUUATT against SLC25A3 | -0.495 (inactive)
35 | GAAGAAUACAAACAGCAAUTT against CRCP | 0 (inactive)
36 | GGACUUACUAAAAGCUAAATT against CRKRS | -1.16 (active)
37 | GACCCAGCCGAAUACAACATT against NDUFB4 | -0.697 (inactive)
38 | GGCCUUCGGCUAAAAGAGATT against KIF22 | 0.283 (inactive)
39 | GAUUAUAAGUAUCUACGUUTT against GTPBP4 | 1.01 (active)
40 | GUGUUUAAGGGCUUUUGAATT against CBR3 | 0.057 (inactive)
41 | CGCUCACACUGGGUUCCAATT against SLC34A1 | 0.139 (inactive)
42 | CAGCCCAAGUGUCGCCUUATT against PAX9 | -1.16 (active)
43 | GGCCUUUAGUUAUAAAGGATT against TIMM8A | 0.173 (inactive)
44 | AGACCAAGAGCGCAUCAAATT against JUNB | -0.224 (inactive)

Row | Sequence | median seed-adjusted z-score
45 | GGAUCCUAUUGAGAGGCUATT against HS2ST1 | 0.421 (inactive)
46 | CCAGUGUACUCAGUCUAUUTT against STAM2 | -0.24 (inactive)
47 | GCAGUGACCUUCAAAGUGATT against PTPRN2 | -0.104 (inactive)
48 | CAAAAUACAGAGUUUCUUUTT against RILP | 0.503 (inactive)
49 | GGAGAAAAACUAUAUGAAUTT against ZNF585B | 0.158 (inactive)
50 | UCAAGCAUGUGGUCCUGUATT against AIP | 0.529 (inactive)
51 | GCACAACACUCGCUCCAAUTT against GLT8D1 | 1.22 (active)
52 | GCCUGAUAACGUAAUAACATT against ARSA | 0.0938 (inactive)
53 | GCCUUACAACUCUAAUGAATT against ZNF519 | 0.0162 (inactive)
54 | GUAUCUAAGAGAUAUGGAATT against ORC5L | -0.126 (inactive)
55 | GGAGGCUCGUUUUCCCGUATT against EGR4 | 0 (inactive)
56 | GGGUGCACCAGAAACAUUATT against VEZF1 | 0.974 (inactive)
57 | GGAACUCAUUAUACAAUGATT against CLCN3 | -0.0801 (inactive)
58 | CAAGACCGAGAGAACAAUATT against ENOX1 | 0.0694 (inactive)
59 | GAACCAAAUUGUACGAGAATT against IRX3 | -0.285 (inactive)
60 | GGAUAGUGAGGAUAAGGAATT against PPP1R15A | 0.539 (inactive)
61 | GAAGGGCUCUUUCACAGCUTT against ADAMTS13 | -0.276 (inactive)
62 | CCAUUGGGCUAUGACCUGATT against ACOT4 | -0.158 (inactive)
63 | GGAGAUCCGUGAUGUAACATT against RUVBL2 | -0.0764 (inactive)
64 | GUGCAUGCAGGAGAAGUCATT against GATA2 | 0.623 (inactive)
65 | ACACUCUUGUGGUCAAGAATT against HNRNPC | -2.15 (active)
66 | CGAGAAAUCCCACAAGCGATT against NOVA2 | 0 (inactive)

Row | Sequence | median seed-adjusted z-score
67 | GGCAGAACCUAUACCAGAATT against MED6 | -2.15 (active)
68 | CGCCUCCAGUUUUAACUCUTT against POU2F3 | -1.53 (active)
69 | GGCUACCUGCAUUCACUGATT against SGK1 | -0.659 (inactive)
70 | CCAAAUUCCGCUCUCAUGATT against SFRS9 | -0.144 (inactive)
71 | AGACACCCUUUGGACCACATT against ZFAND2A | 0 (inactive)
72 | CAUUUUAGAUGGGCACAAUTT against GOSR2 | -1.25 (active)
73 | GCAGAGAUCAGCAACGUGATT against KRT77 | -0.0863 (inactive)
74 | GCGGGAGAAGCUUACCUUUTT against DPP3 | -0.261 (inactive)
75 | GCCUCAUACCAUUCCAUAUTT against MEP1B | 1.46 (active)
76 | GAAGAGCUCUUAGAGUGUATT against BCAT1 | -0.604 (inactive)
77 | CCACGUACCCUUCAUCAAATT against KIF11 | -0.381 (inactive)
78 | GGAUAAUGAUGACGGGAGATT against SYT9 | 0.0419 (inactive)
79 | CAUAUGAUCCAGACAAGAATT against ZNF425 | 0.0841 (inactive)
80 | GCUUUACCACCGUACGAAATT against MST4 | 0.343 (inactive)
81 | CACUAAAUGUGACUCCUGATT against TTC5 | -0.296 (inactive)
82 | CGAUUAGAAAUCAACAUGATT against MLKL | 0 (inactive)
83 | CCAUCGUCAUGGAUCCAGATT against KDR | 0.0728 (inactive)
84 | UGAGCGAGUUGAUUUCACATT against ATF5 | 0.233 (inactive)
85 | GGAUGUUUUCCGGUUCAUATT against LOC4951 | 0.0691 (inactive)
86 | GACUGUCUUUGAAAAGAGATT against HESX1 | 0.3 (inactive)
87 | GGCUUCAUAUCUAGACUAATT against APOBEC3A | 0.467 (inactive)
88 | CCACGAUGAAGGAACGAGATT against PDE4A | -0.147 (inactive)

Row | Sequence | median seed-adjusted z-score
89 | CCAACGACCUGGUUAUGAATT against FBP1 | -0.221 (inactive)
90 | ACAUCUCACGGAUCCUUAATT against PAX4 | 0.0811 (inactive)
91 | CGACUGGAUGUAUAAGCAUTT against TGIF2LX | -0.568 (inactive)
92 | GGAAAAACCAACCAAGUUATT against RUFY1 | 0.119 (inactive)
93 | GCAUCGUCACUGUCAUGAATT against ITPR3 | -1.28 (active)
94 | GAGGUUUUCCAGACGGUGATT against EHD3 | 0.569 (inactive)
95 | CCCUCUUCCUUAUCCUGCATT against PITPNM1 | -0.203 (inactive)
96 | AAAUGUAACCUUUUGCUUUTT against DAD1 | -0.45 (inactive)
97 | CAACUAUAGUGCUCCCAGUTT against ZFP36L1 | -0.933 (inactive)
98 | ACGGUUCGCUGAAAAAGAATT against PITX3 | 0 (inactive)
99 | GACGAAUCACUGCAGUUUATT against GOSR2 | -1.25 (active)
100 | GCAUCGACGUGAUCACCAUTT against GPR26 | -1.33 (active)
101 | CCUCGAUUCCAUUAUCAUUTT against RECQL4 | 0.475 (inactive)
102 | GCCGCAACAUGGAAGUACATT against MAPK8IP3 | 0.734 (inactive)
103 | CGAGUAUACAGUAUACAGATT against CHAF1B | 0.634 (inactive)
104 | CAGUCGAACCUUUCCCAGATT against MSRA | -0.0316 (inactive)
105 | CUCUGUGAAUGGUGCCGAATT against FAM57A | 0.0434 (inactive)
106 | CAGGUUAUCGUGUGAAGGATT against TNFRSF14 | 0 (inactive)
107 | GGAUCUGCUUUCGAACCUATT against MBOAT1 | -1.22 (active)
108 | GAGCGGACAUGAUAAGCAUTT against CD302 | 0.0818 (inactive)
109 | CCAUUACAGAGGGAGUUCATT against NRBP1 | -1.13 (active)
